Values joined by “and” are separate entries in the source; they are usually repeats but may differ in a detail not shown here. Equal values may be shown once. Results filed as inconclusive are left out. Entries that show only a call come without a potency. A number with no mark means an inactive call. Active and inactive are the calls of the source. Calls come from the whole dose curve; as a rule, active = well fitted cell-killing curve with a large enough effect in the repeat runs; inconclusive = weak or mixed curves, or effect the other way; inactive = flat fitted curve, though single readings scatter.

This is an account of results in PubChem BioAssay (Tox21).
Potency is the fitted concentration of half-maximal effect.

A short description of the experiment: qHTS RealTime-Glo MT Cell Viability Assay in HEK293 cells - 8 hour (AID 1224887). For activity change, negative = cytotoxicity: top concentration of the series differs between compounds. Note: nearly all actives have a fitted effect of over 50% in size. The note with it: RealTime-Glo luminescence; series mostly up to 76.8 µM; activity change, negative = cytotoxicity: at the top concentration. From the text: U.S. Tox21 Program National Center for Advancing Translational Sciences [NCATS] NIH Chemical Genomics Center [NCGC] U.S. Environmental Protection Agency [EPA] National Institutes of Environmental Health Sciences [NIEHS] National Toxicology Program [NTP] U.S. Food and Drug Administration [FDA] Tox21 Assay Overview: Measure of cell viability is critical in the cell-base assay. Analysis of cell viability is necessary for the characterization of cell responses to cytotoxic drugs and environmental stress. A RealTime-Glo MT Cell Viability Assay to monitor cell viability in real time of continues cell culture during 40 hours of compound treatment was used to screen Tox21 10K library compounds in Hek293 cells. The RealTime-Glo MT Cell Viability Assay is a nonlytic, homogeneous, bioluminescent method to measure cell viability in real time using a simple, plate-based method. The assay involves adding NanoLuc luciferase and a cell-permeant prosubstrate to cells in culture. Viable cells reduce the proprietary prosubstrate to generate a substrate for NanoLuc luciferase. This substrate diffuses from cells into the surrounding culture medium, where it is rapidly used by the NanoLuc Enzyme to produce a luminescent signal. The signal correlates with the number of viable cells, making the assay well suited for cytotoxicity studies.
Tox21 Assay Protocol Summary: The mixture of Hek293 cell suspension and reagents were dispensed at 600cells/6 ul/well in 1536-well tissue culture treated black solid bottom plates using a Multidrop dispenser. After the assay plates were incubated at a 37 C/5% CO2 incubator for 5 hours, 23 nL of compounds dissolved in DMSO, positive and negative controls was transferred to the assay plate by a pintool work station. The plates were incubated at 37 C for 40 hours. The luminescence intensity were measured at 0h, 8h, 16h, 24h, 32h and 40h time points using ViewLux plate reader during compound treatment.
On the technique in general: Quantitative high-throughput screening tests each substance at several concentrations.
For `CNNCc1ccc(C(=O)NC(C)C)cc1`, the Potency result was “inactive”.

Consider `Cc1ccc(S(=O)(=O)O)cc1`, for which the Potency result is “inactive”. Still for that read-out and setting: the entry for `O=C1NS(=O)(=O)c2ccccc21` is “inactive”; for `C/C=C/C=C/C(=O)O` it is “inactive”; for `CCOC(N)=O` it is “inactive”. With `NC(CO)(CO)CO`, the Potency result was “inactive”. Still for that read-out and setting: as for `CCCC[P+](CCCC)(CCCC)CCCC`, the entry is “inactive”; as for `C=C1CC[C@H](O)C/C1=C\C=C1/CCC[C@]2(C)[C@@H]([C@H](C)CCCC(C)C)CC[C@@H]12`, 24.3 µM (active); as for `CN1[C@@H]2CC(OC(=O)[C@H](CO)c3ccccc3)C[C@H]1[C@@H]1O[C@@H]12` (stereo not given in full), “inactive”. Consider `Nc1ccc([N+](=O)[O-])cc1O`, for which the “activity change, negative = cytotoxicity” value was -5.84%. Take `CC(=O)CCC(=O)O`: the Potency entry was “inactive”. On the same count and under the same terms, the entry for `CCCCC1(COC(=O)CCC(=O)O)C(=O)N(c2ccccc2)N(c2ccccc2)C1=O` is “inactive”; for `CCCCNC(=O)NS(=O)(=O)c1ccc(C)cc1` it is “inactive”; for `CCOc1ccc(NC(C)=O)cc1` it is “inactive”. In the case of `CN(C)C(=S)SC(=S)N(C)C`, the “activity change, negative = cytotoxicity” value is -25.3% [at 35.3 µM]. For the compound `Cc1ncc([N+](=O)[O-])n1C`, the Potency entry is “inactive”. Still for that read-out and setting: as for `Oc1ccccc1`, the entry is “inactive”; as for `CCCCCCCCCCCC[N+](C)(C)Cc1ccccc1`, 53.9 µM (active) and 59.7 µM (active); as for `CC12CCC(CC1)C(C)(C)O2`, “inactive”. Still for that read-out and setting: as for `NS(=O)(=O)O`, the entry is “inactive”. Consider `O=C(Nc1ncc([N+](=O)[O-])s1)c1cccs1`, for which the “activity change, negative = cytotoxicity” value was -6.17% [at 35.3 µM]. For `CS(=O)(=O)OCCCCOS(C)(=O)=O`, the Potency entry is “inactive”.

As to `Nc1ccc(O)c([N+](=O)[O-])c1`, the “activity change, negative = cytotoxicity” value was -1.08%. Consider `C1CCC(C(CC2CCCCN2)C2CCCCC2)CC1` (stereo not given), for which the Potency was 23.9 µM (active). On the same count and under the same terms, as for `C=CCc1ccc(O)c(OC)c1`, the entry is “inactive”. For `CCc1nc(N)nc(N)c1-c1ccc(Cl)cc1`, the “activity change, negative = cytotoxicity” value was -16.7% [at 35.3 µM].

`Cc1cc(=O)oc2cc(O)ccc12`: the Potency result is “inactive”. On the same count and under the same terms, as for `O=S1(=O)OC(c2ccc(O)cc2)(c2ccc(O)cc2)c2ccccc21`, the entry is “inactive”.

Regarding `Nc1ccc(S(N)(=O)=O)cc1`, the Potency entry was “inactive”. The same measure, in the same setting: as for `O=c1[nH]cnc2c1ncn2[C@H]1CC[C@@H](CO)O1`, the entry is “inactive”; as for `O=C1NC(=O)C(c2ccccc2)(c2ccccc2)N1`, “inactive”; as for `O=C1c2c(O)cccc2Cc2cccc(O)c21`, “inactive”. `CN(C)C(=O)Nc1ccc(Cl)c(Cl)c1`: the Potency result was “inactive”. On the same count and under the same terms, the entry for `CC(O)(P(=O)(O)O)P(=O)(O)O` is “inactive”; for `Cn1c(=O)c2c(ncn2C)n(C)c1=O` it is “inactive”; for `O=C1O[C@H]([C@@H](O)CO)C(O)=C1O` it is “inactive”. Same read-out and setting: the figure for `CC(C)C(=O)Nc1ccc([N+](=O)[O-])c(C(F)(F)F)c1` is 22.5 µM (active) and 21.9 µM (active) and 9.52 µM (active). For `NC(=O)n1c(O)c(C(=O)c2cccs2)c2cc(Cl)ccc21`, the “activity change, negative = cytotoxicity” value is 4.74% [at 35.3 µM]. Same read-out and setting: the figure for `O=CC(=O)c1ccccc1` is -5.23%. With `OC[C@H]1O[C@H](O[C@]2(CCl)O[C@H](CCl)[C@@H](O)[C@@H]2O)[C@H](O)[C@@H](O)[C@H]1Cl`, the Potency result was “inactive”.
